Assay results as given in paper PMC7862700, “An all-to-all approach to the identification of sequence-specific readers for epigenetic DNA modifications on cytosine”.

Columns and labels:
Experiment in all cases: DAPPL (digital affinity profiling via proximity ligation, sequencing); 10 mM Tris-HCl pH 7.5, 50 mM NaCl, 1 mM DTT, 4% glycerol, room temperature, 30 min; GST-TFs on glutathione beads, 16-mer random dsDNA library, 0.1% formaldehyde crosslink after washing; high values mean tight binding
Conditions in all cases: protein: recombinant; tags: N-terminal GST; dsDNA, one strand shown
FLI1 = biological target: T1, FLI1 (Homo sapiens, UniProt Q01543 1-452)
T1 sequence: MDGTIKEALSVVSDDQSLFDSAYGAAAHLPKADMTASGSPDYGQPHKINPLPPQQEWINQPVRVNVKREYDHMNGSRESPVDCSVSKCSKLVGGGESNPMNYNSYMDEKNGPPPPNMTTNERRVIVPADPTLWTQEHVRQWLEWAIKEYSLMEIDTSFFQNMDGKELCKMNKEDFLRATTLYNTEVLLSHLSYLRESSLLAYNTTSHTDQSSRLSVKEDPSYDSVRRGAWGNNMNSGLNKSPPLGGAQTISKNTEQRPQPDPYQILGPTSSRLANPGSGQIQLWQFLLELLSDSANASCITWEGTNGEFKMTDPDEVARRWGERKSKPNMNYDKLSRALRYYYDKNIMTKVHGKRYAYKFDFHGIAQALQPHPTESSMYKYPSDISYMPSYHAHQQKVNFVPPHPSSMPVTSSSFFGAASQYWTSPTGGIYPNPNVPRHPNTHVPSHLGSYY
Outline: (§1)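 Pools of DNA-barcoded human transcription factors, expressed in yeast as GST fusions on glutathione beads and combined with a tag-only sample, were incubated with 200 nmole of a 16-mer random double-stranded DNA library. Incubation took 30 min at room temperature in Tris/NaCl/DTT/glycerol buffer and was followed by washing, 0.1% formaldehyde crosslinking, proximity ligation (BsaI/T4 ligase, 1 h, 37 °C), PCR amplification and sequencing on an Illumina NextSeq500. Binding signal is the ratio of a hexamer's read frequency for a factor to its frequency for the tag-only sample.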

ELK1 = biological target: T2, ELK1 (Homo sapiens, UniProt P19419 1-428)
T2 sequence: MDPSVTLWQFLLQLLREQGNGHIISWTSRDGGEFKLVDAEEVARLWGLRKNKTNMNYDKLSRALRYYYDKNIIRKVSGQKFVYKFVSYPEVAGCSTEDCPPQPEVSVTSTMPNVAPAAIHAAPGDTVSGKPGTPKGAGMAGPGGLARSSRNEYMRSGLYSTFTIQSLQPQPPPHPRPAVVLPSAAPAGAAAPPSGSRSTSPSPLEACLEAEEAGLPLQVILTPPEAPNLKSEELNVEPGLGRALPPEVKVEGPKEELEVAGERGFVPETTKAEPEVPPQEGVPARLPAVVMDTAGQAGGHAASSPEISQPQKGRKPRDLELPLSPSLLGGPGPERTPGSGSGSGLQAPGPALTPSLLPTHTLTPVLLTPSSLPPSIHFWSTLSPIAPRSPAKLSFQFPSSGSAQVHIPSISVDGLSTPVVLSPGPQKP
Outline: as §1

GABPA = biological target: T3, GABPA (Homo sapiens, UniProt Q06546 1-454)
T3 sequence: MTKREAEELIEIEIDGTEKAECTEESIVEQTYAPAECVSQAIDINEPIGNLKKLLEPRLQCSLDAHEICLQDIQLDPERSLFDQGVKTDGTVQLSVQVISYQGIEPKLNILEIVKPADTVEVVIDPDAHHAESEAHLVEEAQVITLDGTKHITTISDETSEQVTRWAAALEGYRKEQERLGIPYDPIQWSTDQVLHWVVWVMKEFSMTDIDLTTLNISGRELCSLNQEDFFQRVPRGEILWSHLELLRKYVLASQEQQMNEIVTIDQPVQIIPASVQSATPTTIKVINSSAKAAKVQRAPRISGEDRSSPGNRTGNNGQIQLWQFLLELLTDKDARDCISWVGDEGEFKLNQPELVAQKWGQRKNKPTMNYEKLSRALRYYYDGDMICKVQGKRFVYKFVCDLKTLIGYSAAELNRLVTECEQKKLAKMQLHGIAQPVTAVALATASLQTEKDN
Outline: as §1

ERG = biological target: T4, ERG (Homo sapiens, UniProt P11308 1-479)
T4 sequence: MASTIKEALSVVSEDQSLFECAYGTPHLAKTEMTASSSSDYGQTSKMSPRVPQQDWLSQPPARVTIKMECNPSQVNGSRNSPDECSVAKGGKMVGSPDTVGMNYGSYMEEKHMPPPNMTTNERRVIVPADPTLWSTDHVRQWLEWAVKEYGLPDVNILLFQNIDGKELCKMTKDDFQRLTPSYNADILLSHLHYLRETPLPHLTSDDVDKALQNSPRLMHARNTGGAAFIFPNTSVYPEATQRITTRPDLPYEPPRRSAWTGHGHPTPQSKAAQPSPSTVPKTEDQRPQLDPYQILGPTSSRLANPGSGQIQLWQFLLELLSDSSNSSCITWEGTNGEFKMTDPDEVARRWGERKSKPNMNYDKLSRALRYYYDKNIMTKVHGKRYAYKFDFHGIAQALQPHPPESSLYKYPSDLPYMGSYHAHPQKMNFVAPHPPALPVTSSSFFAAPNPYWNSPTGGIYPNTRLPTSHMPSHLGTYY
Outline: as §1

ELF1 = ELF1 (Homo sapiens, UniProt P32519 1-619)
Outline: as §1

EHF = biological target: T5, EHF (Homo sapiens, UniProt Q9NZC4 1-300)
T5 sequence: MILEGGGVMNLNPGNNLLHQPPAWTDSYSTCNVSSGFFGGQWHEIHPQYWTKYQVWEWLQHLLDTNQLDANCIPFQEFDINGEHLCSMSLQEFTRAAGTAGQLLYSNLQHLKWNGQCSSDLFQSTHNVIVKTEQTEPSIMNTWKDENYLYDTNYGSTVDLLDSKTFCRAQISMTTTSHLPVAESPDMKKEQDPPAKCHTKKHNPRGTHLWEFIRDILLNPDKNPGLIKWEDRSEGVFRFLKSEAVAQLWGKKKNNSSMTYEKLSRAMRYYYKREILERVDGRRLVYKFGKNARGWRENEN
Outline: as §1

SPI1 = SPI1 (Homo sapiens, UniProt P17947 1-270)
Outline: as §1

SPIB = SPIB (Homo sapiens, UniProt Q01892 1-262)
Outline: as §1

ELK3 = biological target: T6, ELK3 (Homo sapiens, UniProt P41970 1-407)
T6 sequence: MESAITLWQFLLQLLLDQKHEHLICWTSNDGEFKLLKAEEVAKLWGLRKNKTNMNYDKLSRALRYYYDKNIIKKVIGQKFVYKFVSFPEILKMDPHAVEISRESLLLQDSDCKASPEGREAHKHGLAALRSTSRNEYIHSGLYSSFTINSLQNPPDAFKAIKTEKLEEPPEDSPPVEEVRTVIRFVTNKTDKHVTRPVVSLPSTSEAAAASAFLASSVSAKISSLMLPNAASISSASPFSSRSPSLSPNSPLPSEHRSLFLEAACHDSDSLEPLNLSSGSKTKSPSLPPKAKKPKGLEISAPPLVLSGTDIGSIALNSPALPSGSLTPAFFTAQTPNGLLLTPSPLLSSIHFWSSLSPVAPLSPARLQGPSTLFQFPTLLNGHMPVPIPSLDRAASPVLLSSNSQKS
Outline: as §1

Chain of ELF1 (P32519 whole entry): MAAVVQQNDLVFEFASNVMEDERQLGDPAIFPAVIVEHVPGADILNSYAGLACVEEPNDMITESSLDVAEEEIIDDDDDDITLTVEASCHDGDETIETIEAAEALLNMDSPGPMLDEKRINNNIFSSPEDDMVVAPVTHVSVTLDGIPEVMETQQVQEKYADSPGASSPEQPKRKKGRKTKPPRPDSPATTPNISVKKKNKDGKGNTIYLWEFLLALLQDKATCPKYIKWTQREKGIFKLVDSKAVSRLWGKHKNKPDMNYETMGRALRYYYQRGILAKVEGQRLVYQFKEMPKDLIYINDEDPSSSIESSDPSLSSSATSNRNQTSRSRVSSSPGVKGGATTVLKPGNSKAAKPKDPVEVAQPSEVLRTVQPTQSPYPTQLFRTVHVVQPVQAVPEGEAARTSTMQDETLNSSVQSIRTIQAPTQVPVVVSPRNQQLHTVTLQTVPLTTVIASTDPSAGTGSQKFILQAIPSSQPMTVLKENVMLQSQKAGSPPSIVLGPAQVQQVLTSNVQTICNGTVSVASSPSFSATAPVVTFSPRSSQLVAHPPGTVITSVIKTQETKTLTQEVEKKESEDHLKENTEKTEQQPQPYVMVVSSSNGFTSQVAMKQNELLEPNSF
Chain of SPIB (Q01892 whole entry): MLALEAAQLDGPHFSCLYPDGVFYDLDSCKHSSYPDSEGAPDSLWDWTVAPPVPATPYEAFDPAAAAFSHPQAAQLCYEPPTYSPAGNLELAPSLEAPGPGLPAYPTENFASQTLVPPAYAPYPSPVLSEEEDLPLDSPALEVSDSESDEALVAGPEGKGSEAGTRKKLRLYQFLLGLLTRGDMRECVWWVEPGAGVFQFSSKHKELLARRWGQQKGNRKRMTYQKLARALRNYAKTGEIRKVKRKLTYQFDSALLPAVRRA

## CTATGC
FLI1
  binding signal: 1.41 fold enrichment (6-mer frequency, TF over GST control)
ELK1
  binding signal: 1.56 fold enrichment (6-mer frequency, TF over GST control)
GABPA
  binding signal: 1.53 fold enrichment (6-mer frequency, TF over GST control)
ERG
  binding signal: 1.39 fold enrichment (6-mer frequency, TF over GST control)
ELF1
  binding signal: 1.47 fold enrichment (6-mer frequency, TF over GST control)
EHF
  binding signal: 1.31 fold enrichment (6-mer frequency, TF over GST control)
SPI1
  binding signal: 1.38 fold enrichment (6-mer frequency, TF over GST control)
SPIB
  binding signal: 1.48 fold enrichment (6-mer frequency, TF over GST control)
ELK3
  binding signal: 1.4 fold enrichment (6-mer frequency, TF over GST control)
